# Assay results from PubChem BioAssay AID1851 (National Center for Advancing Translational Sciences (NCATS), 2009).
# Among all 16,000 compounds or so, about 5,700 (36%) were called active. Roughly 24% stayed inconclusive and do not appear here. Calls follow the shape of the dose curve; as a rule, active = well fitted curve in the direction sought with a large enough effect; inconclusive = small, poorly fitted or top-dose-only effect, or effect the other way; inactive = no such curve, though single readings can be large or run the other way. Some of the results follow.
# Biological target: Cytochrome P450 1A2 (Homo sapiens) (UniProt P05177)
# Sequence (P05177 whole entry, looked up): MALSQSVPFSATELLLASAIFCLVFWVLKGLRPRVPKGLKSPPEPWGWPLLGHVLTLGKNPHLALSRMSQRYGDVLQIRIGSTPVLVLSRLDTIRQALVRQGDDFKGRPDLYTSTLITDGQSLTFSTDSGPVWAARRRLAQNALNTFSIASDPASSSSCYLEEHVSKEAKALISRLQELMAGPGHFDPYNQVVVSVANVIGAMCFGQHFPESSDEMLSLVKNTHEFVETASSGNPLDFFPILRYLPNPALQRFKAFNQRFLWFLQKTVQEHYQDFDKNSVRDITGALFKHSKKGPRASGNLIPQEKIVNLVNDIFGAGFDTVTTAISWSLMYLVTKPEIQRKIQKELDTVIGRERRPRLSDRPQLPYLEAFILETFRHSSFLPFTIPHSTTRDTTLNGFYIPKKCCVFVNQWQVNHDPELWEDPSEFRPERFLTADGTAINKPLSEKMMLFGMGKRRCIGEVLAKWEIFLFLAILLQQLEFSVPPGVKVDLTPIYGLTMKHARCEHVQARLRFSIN
# Assay: Cytochrome panel assay with activity outcomes
# Conditions: recombinant CYP, pro-luciferin dealkylation, luminescence, p450-cyp1a2; series mostly up to 57.1 µM; activity, negative = inhibition: at the top concentration
# % is scaled to controls: 0 for no effect and ±100 for the full control effect.
SMILES,"activity, negative = inhibition",AC50
C=CCSc1nc2ccccc2c(=O)n1Cc1ccco1,–,25.1 nM (active)
Nc1ncnc2c1ncn2[C@H]1O[C@@H](CO)[C@@H](O)[C@H]1N,-8.67% [at 11.4 µM] (inactive),–
Cc1c(C(=O)Nc2nccs2)sc2nc(-c3cccs3)cc(C(F)(F)F)c12,–,1580 nM (active)
CCCCCCCCCCCC(=O)O[C@H](CC(=O)O)C[N+](C)(C)C,3.19% (inactive),–
CN1CCN(c2ccc([N+](=O)[O-])cc2S(=O)(=O)N2CCOCC2)CC1,6.31% (inactive),–
O=C(O)CCCCn1ccc(=O)[nH]c1=O,-6.18% [at 11.4 µM] (inactive),–
S=c1[nH]nc(CCc2ccccc2)n1Cc1ccccc1,–,25100 nM (active)
Cc1cccc(CCNc2nc3ccccc3n3nnnc23)c1,–,891 nM (active)
CC(=O)NNc1cccc(Cl)n1,-17.3% (inactive),–
Cn1c(=O)c2[nH]c(CCCCc3nc4ccccc4[nH]3)nc2n(C)c1=O,-15.8% [at 11.4 µM] (inactive),–
CN(C)c1ccc(-c2cncnc2NCCN2CCOCC2)cc1,–,15800 nM (active)
O=C(Nc1ccc(Cl)cc1)OCc1cc(-c2ccccc2)on1,–,2240 nM (active)
Cc1ccccc1Cn1nc(C)c(NC(=O)c2sc3ccccc3c2Cl)c1C,–,2240 nM (active)
COc1ccc(S(=O)(=O)N2CCCN(CC(=O)Nc3ccc(OC)c(Cl)c3)CC2)cc1,–,1410 nM (active)
CN(Cc1ccco1)c1ncncc1-c1ccoc1,–,15800 nM (active)
O=C(c1ccco1)N1CCC2(CC1)CCN(C(c1ccccc1)c1ccccc1)CC2,-6.96% (inactive),–
CCN1CCN(C(c2ccccn2)c2c(NC(=O)c3ccccc3)sc(C)c2C)CC1 (stereo not drawn),-13.5% (inactive),–
Clc1cccc(C=NC=Nc2cccc(Cl)c2)c1,–,631 nM (active)
CC(C)(C)c1ccc(COC(=O)CNC(=O)CNC(=O)Cc2ccccc2)cc1,-5.5% (inactive),–
N#Cc1ccccc1-c1ccc2ncnc(NCCN3CCOCC3)c2c1,–,10000 nM (active)
CCCS(=O)(=O)N1CCCC(C(=O)NCCN2CCOCC2)C1 (stereo not drawn),-13.1% (inactive),–

SMILES,"activity, negative = inhibition",AC50
CCNc1ncc2nc(CCc3ccccc3)c(=O)n(C)c2n1,–,2510 nM (active)
COc1cccc(C=NC=Nc2cccc(OC)c2)c1,–,1000 nM (active)
O=C(CCCCn1c(=O)c2ccccc2n(CC(=O)NC2CCCC2)c1=O)NC1CCCC1,-2.45% (inactive),–
Cc1cc(C)cc(N(C(=O)Cc2cccs2)C(C(=O)NC2CCCCC2)c2ccccn2)c1 (stereo not drawn),-28.1% (inactive),–
O=C(OC(C(=O)O)C(OC(=O)c1ccccc1)C(=O)NCc1ccccc1)c1ccccc1 (stereo not drawn),5% (inactive),–
Cc1nc(SCc2cccc(Oc3ccccc3)c2)n[nH]1,–,17800 nM (active)
COc1ccccc1-c1cc(C(F)(F)F)nc(S(=O)(=O)CCCC(=O)NC(C)C)n1,–,2000 nM (active)
CCCNC(=O)OC[C@H]1O[C@@H](CCO/N=C2/[C@H]3O[C@@H]3[C@@H](O)[C@H]3[C@H]2CCn2c(=O)n(-c4ccccc4)c(=O)n23)C=C[C@@H]1Oc1ccc(OC)cc1,-12.7% [at 11.4 µM] (inactive),–
NC(=O)CN1CCN(c2nc(-c3ccc(F)cc3)cs2)CC1,–,2510 nM (active)
Cc1nc2c(C(=O)NCc3ccc4c(c3)OCO4)c[nH]n2c(=O)c1Cc1ccccc1F,–,12600 nM (active)
C/C(CC(=O)NC1CCCC1)=N\NC(=O)Cc1cccs1,-21.3% (inactive),–
N=C(N)SCCc1ccc(OCc2ccc([N+](=O)[O-])cc2)cc1,–,31600 nM (active)
CN(C)C(=O)c1ccc(-c2ccc3ncnc(N4CCNCC4)c3c2)cc1,-13.6% (inactive),–
CC(=O)Nc1c2c3c(cccc3n(C)c1=O)C(=O)c1ccccc1-2,–,2510 nM (active)
O=C(Nc1cccc(F)c1)N1CCC2(CCNCC2)CC1,11.5% (inactive),–
COc1ccc(NC(=O)N2CCCC3(CCN(C(=O)c4cc(C(F)(F)F)cc(C(F)(F)F)c4)CC3)C2)cc1,-13.1% (inactive),–
Cc1ccc(NC(=O)/C(=C\c2ccc([N+](=O)[O-])cc2)NC(=O)c2ccccc2)cc1,-11% (inactive),–
COc1ccc(-c2cc(-c3cc(F)ccc3O)[nH]n2)cc1OC,–,6310 nM (active)
Cc1nnc(S(=O)(=O)c2ccc(N=Nc3c(N)nc(N)nc3N)cc2)s1,-10.2% [at 2.29 µM] (inactive),–
Clc1ccc([C@H](Cn2ccnc2)OCc2csc3c(Cl)cccc23)c(Cl)c1,–,6310 nM (active)
Cn1c(=O)c2nc(-c3ccccc3)oc2c2ccccc21,–,398 nM (active)

SMILES,"activity, negative = inhibition",AC50
COC(=O)[C@@H]1CC[C@H](C)[C@@H](c2ccc(C)cc2)N1C(=O)c1ccc(/C=N\OC[C@@H](O)COCc2ccco2)cc1,-1.66% [at 11.4 µM] (inactive),–
O=C(c1csnn1)N1CCC[C@@]2(CCN(Cc3nccs3)C2)C1,-3.58% (inactive),–
N#CN(CC(N)=O)c1nc(N2CCCCC2)nc(N2CCCCC2)n1,–,2000 nM (active)
CN(C)C(=O)c1ccc(-c2cncnc2N2CCNCC2)cc1,0.554% (inactive),–
COC(=O)C/C=C\[C@@H](C)[C@@H](/C=N\O[C@@H](C)c1cn([C@H]2COC[C@H]2O)nn1)OC,9.97% [at 11.4 µM] (inactive),–
COCCN1C(=O)C(=O)/C(=C(/O)c2cccc(OC)c2)C1c1ccco1 (stereo not drawn),-13.8% (inactive),–
O=C(Nc1c(C(=O)N2CCCCC2)cnn1-c1ccccc1)c1ccco1,-12.5% (inactive),–
O[C@@](CCN1CCCCC1)(c1ccccc1)[C@@H]1C[C@H]2C=C[C@@H]1C2,-9.3% [at 25.6 µM] (inactive),–
Clc1ccc(CSc2nccn2Cc2ccccc2)cc1,–,25100 nM (active)
S=C(Nc1ccc2c(c1)Cc1ccccc1-2)Nc1ccc2c(c1)Cc1ccccc1-2,–,200 nM (active)
Brc1[nH]nc2ccccc12,–,1580 nM (active)
Cc1cccc(CNc2nc(-c3cccnc3)nc3ccccc23)c1,–,631 nM (active)
CC12CCC(C(=O)Nc3ncc([N+](=O)[O-])s3)(OC1=O)C2(C)C (stereo not drawn),0.774% (inactive),–
Cc1c(CCO)c(=O)n(C)n1C(=O)c1ccc(F)cc1,12.2% (inactive),–
CNc1cc(CSC)nc(SCc2ccc(Cl)c(Cl)c2)n1,–,4470 nM (active)
Cc1ncc(CO)c(CO)c1O,-13% [at 25.6 µM] (inactive),–
C#CCCCO/N=C1/C[C@@H](O)[C@@H](O)[C@@H]2[C@@H]3C(=O)N(Cc4ccccc4)C(=O)[C@H]3CC[C@@H]12,6.78% [at 11.4 µM] (inactive),–
COc1cc(NC(=S)NC(=O)c2c(OC)cccc2OC)ccc1NC(=O)c1cccs1,-10.4% (inactive),–
CCCNC(=O)OC[C@@H]1O[C@H](CCO/N=C(\C)CCN2CCCc3nc(C)c(C)cc32)C=C[C@@H]1Oc1ccc(OC)cc1,0.587% [at 11.4 µM] (inactive),–
COc1ccc(-c2csc(NC(=O)Cn3nc(C)cc3C)n2)cc1,–,3160 nM (active)
C=CCn1c(SCC(=O)Nc2ncc(Cc3ccc(Br)cc3)s2)nnc1-c1ccncc1,-21.6% (inactive),–
